Hits are enriched below; roughly 4.6% of the tested compounds scored in any of these assays.
TRHR PAM: qHTS for Small Molecule Agonists and Allosteric Enhancers of Human TRH Receptor: Primary Screen for Enhancers | Thyrotropin-releasing hormone receptor (Homo sapiens), P34981 | TRHR cells, fluo-8 calcium fluorescence, EC20 TRH enhancement | enhancement, % at 2 µM | 360,000 tested, 0.66% active; in the data active = enhancement above about 30%
Target sequence (P34981 whole entry, looked up): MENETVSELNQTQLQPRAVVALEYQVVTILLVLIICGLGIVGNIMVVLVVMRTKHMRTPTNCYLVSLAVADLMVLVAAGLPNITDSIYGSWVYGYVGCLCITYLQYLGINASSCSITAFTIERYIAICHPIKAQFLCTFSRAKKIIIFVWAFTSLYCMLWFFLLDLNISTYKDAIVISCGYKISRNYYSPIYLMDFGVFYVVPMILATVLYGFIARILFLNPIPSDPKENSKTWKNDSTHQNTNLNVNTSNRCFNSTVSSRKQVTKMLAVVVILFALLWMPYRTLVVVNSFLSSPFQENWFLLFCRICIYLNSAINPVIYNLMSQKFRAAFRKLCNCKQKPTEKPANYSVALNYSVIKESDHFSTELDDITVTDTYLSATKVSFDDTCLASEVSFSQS
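Enhancer read-out: after compound pinning and an initial kinetic agonist-mode read, an EC20 of TRH (10 nM final) was injected and fluo-8 calcium signal (Ex 480/Em 530) followed at 1 s/cycle for 100 cycles in TRHR-expressing cells.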
TRHR agonist: qHTS for Small Molecule Agonists and Allosteric Enhancers of Human TRH Receptor: Primary Screen for Agonists | TRHR cells, calcium flux fluo-8, FDSS agonist mode | activation, % at 2 µM | 360,000 tested, 0.18% active
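Agonist-mode FDSS calcium read (Ex 480/Em 530, 1 s cycles) in 1536-well TRHR cells with fluo-8 dye, after 10-cycle baseline and 23 nL compound addition; TRH at EC20 (10 nM final) added afterwards for the enhancer phase.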
D1 antagonist: Antagonist of Human D 1 Dopamine Receptor: qHTS; AID 504652, 2011; D(1A) dopamine receptor (Homo sapiens), P21728; HEK293 TREx D1 cells, calcium flux, dopamine EC80; stronger effect = lower value; 360,000 tested, 3.2% active; activity change, negative = inhibition, % at 10 µM; in the data active = activity change below about -30%
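HEK293 T-REx cells expressing inducible, force-coupled D1 receptor; no-wash Ca dye, 30–90 min RT. Cmpd → 180 s read at 1 Hz → EC80 DA → 180 s read.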
D1 agonist: Allosteric Agonists of the Human D1 Dopamine Receptor: qHTS | D(1A) dopamine receptor (Homo sapiens), P21728 | HEK293 T-REx D1 cells, calcium flux, agonist mode | activation, % at 2 µM | 360,000 tested, 1% active | AID 504660, 2011
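Tetracycline-induced HEK293 TREx D1 cells, force-coupled to calcium signalling, were dye-loaded with a no-wash calcium kit. Compound was pin-added after a 10 s baseline. Fluorescence was read kinetically at 1 cycle/s for 180 s, with calcium rises flagged as agonism.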
D1 PAM: Potentiators of Human D1 Dopamine Receptor: qHTS; HEK293 TREx D1 cells, calcium flux, dopamine EC20 potentiation; potentiation, % at 10 µM; 360,000 tested, 0.036% active; AID 504651, 2011; in the data active = potentiation above about 30%
Of the large screens only hits and unclear results are named; the others gave an inactive call. Cut-off read from the data, not from the text of the source, unless noted: active = activation above about 30%; inactive = the rest.

COc1cccc(-n2c(=O)c3cc(OC)c(OC)cc3n(CC(=O)Nc3ccc(F)cc3)c2=O)c1	none
CCc1cccc(C)c1NC(=O)C(C)Sc1nc2c(c(=O)[nH]1)CCCC2 (centres undefined)	none
O=C(CCCOc1ccccc1)NCCc1ccccc1	none
C=Cc1ccc(Cn2c(C)c(CNCc3ccc(SC)cc3)c(C(=O)O)c2C)cc1	none
CCOc1ccc(-n2c(C)nc3cc(C(=O)NC4CCCC4)ccc32)cc1	none
CCCSc1n[nH]c(NC(C)=O)n1	none
Cc1ccc(NC(=O)c2sc(-n3nc(C)c(Cc4ccc5c(c4)OCO5)c3C)nc2C)cc1C	none
CNc1nc(NCc2ccccc2)c2ccccc2n1	D1 antagonist -37.4, D1 agonist 33.9
Cc1ccc(NC(=O)c2cc(N3C(=O)C=CC3=O)ccc2N2CCOCC2)cc1	none
COc1ccccc1NC(=O)CSc1nc2ccccc2cc1Cc1ccccc1	D1 antagonist -33
COc1ccc2oc3cc(C)[n+]([O-])c(-c4ccc(C)cc4)c3c2c1	none
CCOc1ccc(-c2csc(-c3c(N)c(C(=O)c4ccc5c(c4)OCO5)n4ccccc34)n2)cc1	D1 agonist 42
CCC(Cc1ccccc1)NC(=O)CN1C(=O)COc2ccc(S(=O)(=O)N3CCCCCC3)cc21 (centres undefined)	none
CCCCn1c(N)c(N(CC)C(=O)c2cccc(OC)c2)c(=O)[nH]c1=O	D1 antagonist -31.5
COc1ccc(S(=O)(=O)NC2CCc3ccccc32)cc1OC (centres undefined)	D1 antagonist -37
Cc1cc(N)n2nc(-c3ccccc3)cc2n1	D1 antagonist -41
CC(C)OC(=O)NCCOC(=O)Nc1ccc(Cl)c(Cl)c1	D1 antagonist -40.2
CCOC(=O)Cn1nnc(-c2cc(OC)c(OC)c(OC)c2)n1	none
COC(=O)c1ccc[n+](CC(=O)c2ccc(Br)cc2)c1	D1 antagonist -35
CNS(=O)(=O)c1cnccc1N1CCN(c2cccc(Cl)c2)CC1	D1 antagonist -31
Cc1ccc(-n2nnc3c(sc4nc(C)c(C)cc43)c2=O)cc1Cl	none
O=C1C2CCCN2C(=O)N1CCCCN1CCN(c2ccc(F)cc2)CC1 (centres undefined)	D1 antagonist -34
COC(=O)c1cc(S(=O)(=O)N2CCCC(C)C2)cn1C (centres undefined)	none
COC(=O)c1ccc(OC(=O)c2cccnc2)cc1	none
O=C(C[n+]1cc(-c2ccc(Cl)cc2)n2c1CCC2)Nc1nc(-c2ccccc2)cs1	D1 antagonist -61
N#Cc1ccc(-c2ccc(OCC(=O)Nc3cccnc3)cc2)cc1	D1 antagonist -45
N#Cc1ccc2[nH]c(CO)c(-c3ccccc3)c2c1	D1 antagonist -40
CCOc1ccc(C(=O)Nc2ccccc2C(=O)OCc2cc(=O)n3nc(C4CC4)sc3n2)cc1	none
Cc1c(NC(=O)Nc2ccc(Br)cc2F)sc2nc3n(c(=O)c12)CCC(C)CC3 (centres undefined)	none
Cc1nc2c(C(=O)N(C)Cc3ccccc3)c[nH]n2c(=O)c1Cc1ccc(Cl)cc1	none
COc1cccc(-c2noc(C3CCCN(C(=O)CC(C)(C)C)C3)n2)c1 (centres undefined)	D1 antagonist -66.8
N#CCCN(CCN1CCCC1)S(=O)(=O)c1ccc(-c2ccc([N+](=O)[O-])cc2)cc1	D1 agonist 39
COc1ccc(C)cc1-n1c(SCC(=O)NCc2ccco2)nc2c([nH]c3ccccc32)c1=O	none
COc1ccc(CNC(=O)c2cnc(N3CCCC3)nc2C)cc1	D1 antagonist -44
Cc1ccc(C)n1-c1ncn[nH]1	TRHR PAM 30

Screening data as filed in PubChem.
